From PubChem
Shown are actives, neighbours in structure and some others; about 2.2% of the full set was active somewhere.
MEKK2mut PB1 HTS = signal of MEK5 binding to mutant human MEKK2 PB1 domain. hit rate 0.35% among 290,000. percent response, % at 10 µM. bead flow cytometry, Alexa488-MEK5 binding to MEKK2 mutant. AID 1530; in the data active = percent response above about 24%, passing the limit was not always enough
MEKK3 PB1 HTS = modulators (inhibitors or enhancers) of MEK5 binding to human MEKK3 PB1 domain. Q99759. AID 1529. bead-based flow cytometry, Alexa488-MEK5 binding to MEKK3; actives lie on both sides; 0 = blocked by unlabeled MEK5, 100 = vehicle. hit rate 1.4% among 290,000. binding response (% of control), % at 10 µM;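 active = binding response more than 3 SD above or below the average of its plate-row segment, actives on both sides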;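 also: Alexa488 bead fluorescence after subtracting the streptavidin-only scavenger bead signal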
VLA-4 inh = inhibition in a human VLA-4 binding assay | VLA-4 expressing cells, ligand binding flow cytometry | inhibition, % (about 7 µM as worked out from the volumes in the protocol) | hit rate 0.2% among 330,000 | AID 2557; in the data active = inhibition above about 50%
MEKK2wt PB1 HTS = raises or lowers MEK5 binding to wildtype human MEKK2 PB1 domain; hit rate 1.1% among 290,000; bead flow cytometry, Alexa488-MEK5 binding to MEKK2 WT; actives lie on both sides; AID 1531; binding response (% of control), % at 10 µM; in the data active = binding response below about 67% or above about 130%
* = called active by the depositor; i = inactive; x = no result shown; ! = repeats disagree; [ ] = dose if it differs, or a comment.

SMILES	MEKK2mut PB1 HTS	MEKK3 PB1 HTS	VLA-4 inh	MEKK2wt PB1 HTS
CC(C)[C@H]1CN=C2N(C[C@H](C)NC(=O)CCC3CCCCC3)[C@H](Cc3ccc(O)cc3)CN21	11	112	28	112
CCN1C(=O)c2cccc3c(S(=O)(=O)NCc4ccccc4)ccc1c23	x	x	15	x
O=C(NCCCN1CCCCCC1)c1cc2c(=O)oc3ccccc3c2s1	23	106	4	136*
O=C1OCC2OC(O)C(O)C(O)C2OC(=O)c2cc(O)c(O)c(O)c2-c2c(O)c(O)c3oc(=O)c4c(c(O)c(O)c5oc(=O)c2c3c54)-c2c1cc(O)c(O)c2O (configuration not stated)	-15	73*[inhibitor]	x	66*[inhibitor]
Cc1cc(C)cc(NC(=O)COC(=O)CCc2ccc(S(=O)(=O)N3CCOCC3)cc2)c1	-1	104	4	98
CN(C)CCC(O)c1ccccc1 (configuration not stated)	2	93	12	-4.0*
COc1ccc(N=C2O/C(=C/c3sc(=S)n(CC4CCCO4)c3O)N=C2C#N)cc1 (configuration not stated)	6	98	-275	33*
COc1ccc(-c2cc(C)no2)cc1S(=O)(=O)NCC1CCN(Cc2cc(C)ccc2C)CC1	22	101	9	143*
CN(C)CCCN(C(=O)c1ccc(C(=O)c2ccccc2)cc1)c1nc2ccc(F)cc2s1	14	107	-94	174*
COc1cc(CN2CCN(c3cccc(C)c3C)CC2)cc([N+](=O)[O-])c1O	242*	91	-117	212*
CN(C)c1ccc(/C=C/c2cc[n+](C)cc2)cc1	16	97	i	28*
CSc1nnc(-c2cc(C)on2)n1-c1ccccc1	-1	105	-10	103
O=C(NCCNC(=O)c1ccccc1F)c1ccco1	-25	0.0*[inhibitor]	8	-12*[inhibitor]
O=S(=O)(Nc1cccc(-n2cnnn2)c1)c1ccccc1F	3	99	2	101
COc1ccc(N2CCN(C(CNC(=O)C(=O)NCc3ccc4c(c3)OCO4)c3ccco3)CC2)cc1 (configuration not stated)	-4	103	-8	99
CC(=O)CCCCn1cnc2c1c(=O)n(C)c(=O)n2C	-7	90	-5	-14*!
CCCCOc1ccc(CN(CCO)CCO)cc1[N+](=O)[O-]	-1	105	11	106
CCN(CC)c1ccc(/C=C(\C#N)c2nc(-c3cccs3)c(NC(C)=O)s2)cc1	517*	104	x	290*
COc1ccc2nc(/C(C#N)=C\c3ccc(C(=O)O)cc3)[nH]c2c1	44	81	-182	7.0*
C(C#CCCCCCCCCC[n+]1ccccc1)#CCCCCCCCCC[n+]1ccccc1	56*	112	0	274*
Cc1ccc2c(c1)c1c(n2CC(O)CNC(C)(C)C)CCCC1 (configuration not stated)	15	116	x	158*
O=C(CN1CCc2cc3c(cc2C1)OCCCO3)Nc1cccc(Br)c1	3	100	4	106
CCn1c(CNc2ccc(C(=O)O)cc2)nc2ccccc21	5	101	46	102
Cc1ccc(F)cc1NC(=O)CSc1n[nH]c(N)n1	x	x	-4	x
COc1ccc(-c2noc(=O)[nH]2)cc1	-1	103	-26	100
SMILES	MEKK2mut PB1 HTS	MEKK3 PB1 HTS	VLA-4 inh	MEKK2wt PB1 HTS
COc1ccccc1N(CC(=O)NCc1ccco1)C(=O)CCC(=O)Nc1ccccn1	3	97	-9	94
CCCN1C/C(=C/c2ccc3c(c2)OCO3)C(=O)/C(=C/c2ccc3c(c2)OCO3)C1	1	136*	3	109
CCN(CC)CCCNc1ccc(-c2nnc(-c3ccc(OCC(C)C)cc3)o2)cn1	36*	106	29	165*
Cc1c(C(=O)N2CCOCC2)c(S(=O)(=O)Nc2ccccc2)c(C)n1C	-1	99	20	103
Cc1ccc(N(CC(=O)Nc2ccccc2C(=O)NCc2ccco2)S(=O)(=O)c2ccccc2)cc1C	29*	99	-16	119
COc1ccc(C(=O)N/N=C/c2sc(N3CCOCC3)nc2-c2ccccc2)cc1OC	-10	97	-3	79
CCOc1nsc(OCC)n1	8	97	-1	99
COC(=O)CCC(=O)OC1(C)C(=O)C2=CN(CC3CC3)C(c3ccc(OC)cc3)=CC2=C(Br)C1=O (configuration not stated)	-8	93	-14	-10*
COc1cc(C(=O)NCc2ccc(C)cc2)ccc1OCc1c(C)noc1C	9	106	0	106
CCCCCCSc1nsc(NC(=O)CCC)n1	-6	101	3	94
C(=N/n1c2ccccc2c2ccccc21)/c1ccco1	-2	102	0	103
CC1(C)NC(=O)N(CC(O)CN2C(=O)CCC2=O)C1=O (configuration not stated)	-1	99	0	100
O=[N+]([O-])c1ccc(/C=C2\CCC(C3=CCCC3)=C2N2CCOCC2)cc1	2	101	-33	1.0*
CC[n+]1c(/C=C/c2ccc(N(C)C)cc2)ccc2ccccc21	34	95	i	4.0*
Cc1ncc([N+](=O)[O-])n1Cc1ccccc1F	0	109	11	100
CCN(CC)S(=O)(=O)c1ccc(N2CCN(C)CC2)c(NC(=O)Nc2ccc(C)cc2)c1	15	106	-2	146*
Cc1ccc(C)c(OCCC(=O)Nc2ccc3c(c2)OCO3)c1	x	x	10	x
Oc1ccc(-c2sc(Nc3ccccc3)n[n+]2-c2ccc(F)cc2)cc1	9	100	-10	102
Cc1c(Cl)cccc1NC(=S)NC1CCCC1	5	110	0	111
S=C(Nc1cc(Cl)cc(Cl)c1)NC1CCN(Cc2ccccc2)CC1	10	103	11	135*
C#CCCOC(=O)N1C2=NC(C(=O)OC)=C(C(=O)OC)[C@@H]3Nc4ccccc4[C@]23C[C@H]1C(=O)OC	-2	101	x	101
Oc1ccc(/C=N/NC(=S)NCCN2CCOCC2)c(O)c1	3	108	-6	101
Cc1cc(-c2csc(NC(=O)c3ccc(=O)[nH]c3)n2)c(C)n1Cc1ccco1	-22	66	3	77
Cc1ccc(C(C)C)c(OCc2nn(CC(=O)c3ccc(OC(F)F)cc3)c3[n+]2CCCCC3)c1	47	114	6	217*
Cc1cccc2sc(N(CCCN(C)C)C(=O)c3ccc(C(=O)c4ccccc4)cc3)nc12	33*	106	-13	168*
SMILES	MEKK2mut PB1 HTS	MEKK3 PB1 HTS	VLA-4 inh	MEKK2wt PB1 HTS
Cc1ccc(-c2cc(C(=O)N3CCN(c4ccccc4O)CC3)c3ccccc3n2)o1	6	105	-8	108
C/C(=N\Nc1nc2ccc(Cl)cc2o1)c1ccccc1	4	105	6	-3.0*
Nc1ncnc2c1ncn2C1O[C@H](CO)[C@@H](O)[C@@H]1O (some centres not stated)	x	x	19	x
CN(C)CCCNC(=S)NCC(c1ccc(Cl)cc1Cl)c1c[nH]c2ccccc12 (configuration not stated)	73*	110	21	223*
CCOC(=O)N1CCN(C(=O)C(=O)c2cn(CC(=O)N3CCCCCC3)c3ccccc23)CC1	1	97	-5	2.0*
Cc1ccccc1Nc1nc(N)c2ccccc2n1	28	161*	-26	173*
